Source: publication PMC5540273 (PLoS ONE, 2017)

Assays:
Settings in all cases: concentration: 1 μM, replicates: in singlicate; n = 1
CAMK2D = tested on: CAMK2D
CAMK2G = tested on: CAMK2G
CAMK4 = tested on: CAMK4
CAMKK1 = tested on: CAMKK1
CAMKK2 = tested on: CAMKK2
CASK = tested on: CASK
CDC2L1 = tested on: T1, CDC2L1
T1 construct: gene CDK11B

CDC2L2 = tested on: CDC2L2
CDC2L5 = tested on: T2, CDC2L5
T2 construct: gene CDK13

CDK11 = tested on: T3, CDK11
T3 construct: gene CDK19

CDK2 = tested on: CDK2
CDK3 = tested on: CDK3
CDK4-cyclinD1 = tested on: CDK4-cyclinD1
CDK4-cyclinD3 = tested on: CDK4-cyclinD3
CDK4 = tested on: CDK4
CDK5 = tested on: CDK5
CDK7 = tested on: CDK7
CDK8 = tested on: CDK8
CDK9 = tested on: CDK9
CDKL1 = tested on: CDKL1
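Further: KINOMEscan kinase panel screen.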

O=c1cc(N2CCOCC2)nc2n(Cc3cccc(Cl)c3)ccn12 [GSK2296823]
%Inh (CAMK2D): 0%
%Inh (CAMK2G): 3%
%Inh (CAMK4): 0%
%Inh (CAMKK1): 17%
%Inh (CAMKK2): 0%
%Inh (CASK): 3%
%Inh (CDC2L1): 0%
%Inh (CDC2L2): 6%
%Inh (CDC2L5): 0%
%Inh (CDK11): 0%
%Inh (CDK2): 0%
%Inh (CDK3): 3%
%Inh (CDK4-cyclinD1): 0%
%Inh (CDK4-cyclinD3): 13%
%Inh (CDK4): 0%
%Inh (CDK5): 0%
%Inh (CDK7): 0%
%Inh (CDK8): 0%
%Inh (CDK9): 0%
%Inh (CDKL1): 9%

Clc1cccc(-c2nc(Nc3ccncc3)c3ccccc3n2)c1 [GW873004]
%Inh (CAMK2D): 0%
%Inh (CAMK2G): 0%
%Inh (CAMK4): 27%
%Inh (CAMKK1): 11%
%Inh (CAMKK2): 0%
%Inh (CASK): 0%
%Inh (CDC2L1): 0%
%Inh (CDC2L2): 7%
%Inh (CDC2L5): 15%
%Inh (CDK11): 2%
%Inh (CDK2): 0%
%Inh (CDK3): 0%
%Inh (CDK4-cyclinD1): 21%
%Inh (CDK4-cyclinD3): 0%
%Inh (CDK4): 0%
%Inh (CDK5): 0%
%Inh (CDK7): 10%
%Inh (CDK8): 50%
%Inh (CDK9): 0%
%Inh (CDKL1): 30%

Nc1nc(-c2cccnc2)c(-c2ccnc3ccccc23)s1 [GW684083]
%Inh (CAMK2D): 2%
%Inh (CAMK2G): 27%
%Inh (CAMK4): 0%
%Inh (CAMKK1): 0%
%Inh (CAMKK2): 19%
%Inh (CASK): 14%
%Inh (CDC2L1): 0%
%Inh (CDC2L2): 12%
%Inh (CDC2L5): 0%
%Inh (CDK11): 8%
%Inh (CDK2): 0%
%Inh (CDK3): 11%
%Inh (CDK4-cyclinD1): 16%
%Inh (CDK4-cyclinD3): 0%
%Inh (CDK4): 41%
%Inh (CDK5): 0%
%Inh (CDK7): 0%
%Inh (CDK8): 46%
%Inh (CDK9): 0%
%Inh (CDKL1): 13%

Cc1cc(N2CCC(NS(=O)(=O)c3ccc(F)cc3)CC2)nc(Nc2cccc(C#N)c2)n1.O=C(O)C(F)(F)F [GSK1653537]
%Inh (CAMK2D): 3%
%Inh (CAMK2G): 1%
%Inh (CAMK4): 0%
%Inh (CAMKK1): 5%
%Inh (CAMKK2): 0%
%Inh (CASK): 0%
%Inh (CDC2L1): 0%
%Inh (CDC2L2): 0%
%Inh (CDC2L5): 0%
%Inh (CDK11): 0%
%Inh (CDK2): 4%
%Inh (CDK3): 0%
%Inh (CDK4-cyclinD1): 0%
%Inh (CDK4-cyclinD3): 0%
%Inh (CDK4): 5%
%Inh (CDK5): 0%
%Inh (CDK7): 0%
%Inh (CDK8): 10%
%Inh (CDK9): 0%
%Inh (CDKL1): 0%

COc1ccc(-c2oc3ncnc(N)c3c2-c2ccc(OC)cc2)cc1 [SB-589132]
%Inh (CAMK2D): 3%
%Inh (CAMK2G): 2%
%Inh (CAMK4): 13%
%Inh (CAMKK1): 0%
%Inh (CAMKK2): 0%
%Inh (CASK): 0%
%Inh (CDC2L1): 0%
%Inh (CDC2L2): 0%
%Inh (CDC2L5): 0%
%Inh (CDK11): 11%
%Inh (CDK2): 0%
%Inh (CDK3): 6%
%Inh (CDK4-cyclinD1): 27%
%Inh (CDK4-cyclinD3): 12%
%Inh (CDK4): 59%
%Inh (CDK5): 0%
%Inh (CDK7): 0%
%Inh (CDK8): 62%
%Inh (CDK9): 0%
%Inh (CDKL1): 5%

O=C(Nc1ccccc1)Nc1ccc(Oc2ccc3nccn3n2)cc1
%Inh (CAMK2D): 0%
%Inh (CAMK2G): 14%
%Inh (CAMK4): 29%
%Inh (CAMKK1): 0%
%Inh (CAMKK2): 14%
%Inh (CASK): 7%
%Inh (CDC2L1): 0%
%Inh (CDC2L2): 8%
%Inh (CDC2L5): 0%
%Inh (CDK11): 0%
%Inh (CDK2): 0%
%Inh (CDK3): 1%
%Inh (CDK4-cyclinD1): 0%
%Inh (CDK4-cyclinD3): 0%
%Inh (CDK4): 0%
%Inh (CDK5): 0%
%Inh (CDK7): 0%
%Inh (CDK8): 23%
%Inh (CDK9): 0%
%Inh (CDKL1): 36%

Nc1nccc2scc(-c3ccc4c(c3)CCN4C(=O)Cc3cc(F)ccc3F)c12 [GSK2587663]
%Inh (CAMK2D): 9%
%Inh (CAMK2G): 23%
%Inh (CAMK4): 0%
%Inh (CAMKK1): 5%
%Inh (CAMKK2): 9%
%Inh (CASK): 22%
%Inh (CDC2L1): 0%
%Inh (CDC2L2): 6%
%Inh (CDC2L5): 0%
%Inh (CDK11): 61%
%Inh (CDK2): 0%
%Inh (CDK3): 18%
%Inh (CDK4-cyclinD1): 0%
%Inh (CDK4-cyclinD3): 0%
%Inh (CDK4): 0%
%Inh (CDK5): 0%
%Inh (CDK7): 0%
%Inh (CDK8): 61%
%Inh (CDK9): 0%
%Inh (CDKL1): 23%

Clc1ccc(-c2cc(-c3c[nH]nc3-c3ccccn3)ccn2)cc1 [GW681251]
%Inh (CAMK2D): 0%
%Inh (CAMK2G): 8%
%Inh (CAMK4): 0%
%Inh (CAMKK1): 0%
%Inh (CAMKK2): 0%
%Inh (CASK): 44%
%Inh (CDC2L1): 0%
%Inh (CDC2L2): 0%
%Inh (CDC2L5): 0%
%Inh (CDK11): 0%
%Inh (CDK2): 22%
%Inh (CDK3): 42%
%Inh (CDK4-cyclinD1): 7%
%Inh (CDK4-cyclinD3): 0%
%Inh (CDK4): 0%
%Inh (CDK5): 0%
%Inh (CDK7): 0%
%Inh (CDK8): 11%
%Inh (CDK9): 0%
%Inh (CDKL1): 15%

NC(=O)c1sc(-n2cnc3ccccc32)cc1OCc1ccccc1F [GSK1024306]
%Inh (CAMK2D): 0%
%Inh (CAMK2G): 14%
%Inh (CAMK4): 0%
%Inh (CAMKK1): 0%
%Inh (CAMKK2): 10%
%Inh (CASK): 49%
%Inh (CDC2L1): 0%
%Inh (CDC2L2): 0%
%Inh (CDC2L5): 0%
%Inh (CDK11): 8%
%Inh (CDK2): 0%
%Inh (CDK3): 0%
%Inh (CDK4-cyclinD1): 0%
%Inh (CDK4-cyclinD3): 0%
%Inh (CDK4): 33%
%Inh (CDK5): 0%
%Inh (CDK7): 0%
%Inh (CDK8): 37%
%Inh (CDK9): 0%
%Inh (CDKL1): 10%

Oc1ccc2ncnc(Nc3ccc(OCc4ccccc4)cc3)c2c1 [GI262866]
%Inh (CAMK2D): 1%
%Inh (CAMK2G): 2%
%Inh (CAMK4): 0%
%Inh (CAMKK1): 0%
%Inh (CAMKK2): 0%
%Inh (CASK): 8%
%Inh (CDC2L1): 0%
%Inh (CDC2L2): 0%
%Inh (CDC2L5): 0%
%Inh (CDK11): 36%
%Inh (CDK2): 0%
%Inh (CDK3): 22%
%Inh (CDK4-cyclinD1): 0%
%Inh (CDK4-cyclinD3): 0%
%Inh (CDK4): 16%
%Inh (CDK5): 0%
%Inh (CDK7): 0%
%Inh (CDK8): 21%
%Inh (CDK9): 0%
%Inh (CDKL1): 0%
